Compounds with a hit are over-represented: about 7.3% of the library has one in this group of screens.
RORg inh: inhibitors of mouse ROR gamma transcriptional activity; 310,000 tested, 5.4% active; Potency, µM (series often up to 53.6 µM), inactives show at the highest dose activity change, negative = inhibition, most hits filed as inhibitors; Drosophila S2 Gal4-RORgamma UAS-luciferase reporter, 20 h; P51450; AID 2551; also: nearly all actives have a fitted effect of over 60% in size
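Compounds are pin-transferred onto Drosophila Schneider cells expressing a copper-inducible Gal4–ROR gamma transactivation domain fusion. After 1 hr, copper sulfate is added to 700 uM final; luciferase is read 20 hr later.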
Tau fluor counter: counter-screen for tau fibril formation inhibitors; 280,000 tested, 0.93% active; AID 1463; Potency, µM (series often up to 57.7 µM), without a hit: at the top dose activity change, negative = decrease; tau K18 P301L Alexa594 fluorescence, heparin fibrillization; also: nearly all actives have a fitted effect of over 55% in size
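Human tau K18 P301L (15 uM unlabeled, 0.24 uM Alexa 594-labeled) in 100 mM sodium acetate pH 7 with 20 uM heparin, 6 hr at 37 C. ThT 30 uM added, 1 hr ambient; Alexa 594 FP and total fluorescence read at 555/632 nm.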
VP16 counter: inhibits Gal4-VP16 luciferase reporter, ROR gamma counter-screen. 310,000 tested, 3.5% active. AID 2546. Potency, µM (top dose mostly 53.6 µM), inactives show top-dose activity, negative = inhibition, usual class: inhibitors. Drosophila S2 Gal4-VP16 UAS-luciferase, luminescence, 20 h;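 also: Gal4-VP16 expression switched on by copper sulfate through the metallothionein promoter; nearly all actives have a fitted effect of over 50% in size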
Tau fibril ThT: blocks human tau fibril formation measured by thioflavin T | P10636 | recombinant tau K18 P301L, heparin-induced fibrillization, ThT fluorescence | Potency, µM (top dose mostly 57.4 µM), for inactives: at the top dose activity, negative = inhibition, hits mostly inhibitors | 270,000 tested, 2.1% active; also: nearly all actives have a fitted effect of over 55% in size
Target sequence (P10636 561-689 P618L limits assumed): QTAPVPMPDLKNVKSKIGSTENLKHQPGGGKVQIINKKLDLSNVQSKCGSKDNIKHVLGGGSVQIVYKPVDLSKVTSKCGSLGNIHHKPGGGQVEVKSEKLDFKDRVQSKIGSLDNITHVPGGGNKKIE
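Using a mix of unlabeled (15 uM) and Alexa 594-labeled (0.24 uM) tau K18 P301L, heparin-triggered fibrillization over 6 hr at 37 C was scored by ThT fluorescence.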
Tau fibril FP: inhibitors of human tau fibril formation | Potency, µM (highest dose often 57.7 µM), for inactives: at the top dose activity, negative = inhibition, most hits filed as inhibitors | K18 P301L tau heparin fibrillization, Alexa594 FP, 6 h | 280,000 tested, 0.39% active | P10636; also: nearly all actives have a fitted effect of over 55% in size
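Quantitative HTS format: compounds meet 15 uM recombinant K18 P301L tau and Alexa 594-tau tracer in 100 mM sodium acetate pH 7; 20 uM heparin triggers fibrillization at 37 C over 6 hr; FP gives the signal.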
Active calls of the source: *; ? = inconclusive; · = no result shown; [ ] = another dose, or the depositor's remark. Calls follow the shape of the dose curve; as a rule, active = well fitted curve in the direction sought with a large enough effect; inconclusive = small, poorly fitted or top-dose-only effect, or another doubt; inactive = no such curve, though single readings can be large; an effect the other way counts as inactive or inconclusive. % is scaled to controls: 0 for no effect and ±100 for the full control effect; potency is read from the fitted curve at half-maximal effect.

SMILES	RORg inh	Tau fluor counter	VP16 counter	Tau fibril ThT	Tau fibril FP
O=C(/C=C/c1ccc(O)cc1)c1ccc(NC2=C(N3CCCCC3)C(=O)c3ccccc3C2=O)cc1	0.316µM*	12.6µM*[quencher]	?	7.94µM*	?
CCC(Cn1nnc2ccccc2c1=O)NC(=O)Nc1cc(C)cc(C)c1 (centres undefined)	·	-5.5%	·	0.1%	-8.1%
CC(C)(C)NS(=O)(=O)c1ccc(NC(=O)C2CC(=O)N(CCc3ccc(F)cc3)C2)cc1 (centres undefined)	-14.7%	·	6.4%	·	·
Cc1c(Cl)c(-c2n[nH]c(=S)n2CC(C)C)nn1C	12.6µM*	-12.1%	?	?	5.6%
CC(=O)Nc1ccccc1-c1nc2ccccc2n(CC(=O)Nc2ccc(C)c(Cl)c2)c1=O	·	-4.4%	·	-3.4%	11.5%
O=C(Nc1cccc(Cl)c1)N1CCN(C/C=C/c2ccccc2)CC1	-21.3%	-23.9%	?	-12.6%	1.8%
O=C(Cn1c(=O)c2ccccc2n(CC(=O)Nc2ccc(F)cc2F)c1=O)NCCc1ccccc1	·	8.6%	·	10.5%	?
Cc1ccc2oc(-c3ccc(NC(=O)c4ccncc4)cc3O)nc2c1	7.08µM*	-25.6%	4.5%	-15.5%	-13.0%
Cc1ccc(-c2n[nH]c(=S)n2/N=C/c2ccc(C(=O)O)cc2)cc1	-17.9%	·	-1.8%	·	·
CC(=O)c1cccc(NC(=O)CN2C(=O)c3ccccc3Sc3ncccc32)c1	·	-6.7%	·	1.3%	-10.2%
Cc1[nH]c(=O)[nH]c(=O)c1S(=O)(=O)Nc1cccc(Cl)c1C	·	1.3%	·	-0.8%	5.2%
CCCN1CCN(C(=O)c2oc3ccccc3c2NC(=O)COc2ccc(OC)cc2)CC1	-13.8%	·	-6.5%	·	·
Cc1cnc(SCCc2ccncc2)nc1C	12.6µM*	-7.1%	?	?	-6.6%
CCc1ccccc1NNC(=O)CCc1ccccc1	14.9%	0.5%	1.4%	1.5%	1.3%
CCSc1nnc2c(n1)OC(c1sccc1C)N(C(C)=O)c1ccccc1-2 (centres undefined)	·	-6.9%	·	?	3.6%
Cc1cc(C)n(-c2nc(Nc3ccccc3)nc(-n3nc(C)cc3C)n2)n1	-36.4%	-4.6%	-12.6%	-11.1%	-1.5%
Cc1ccc(Nc2nc(-c3c(C)nc4ccccn34)cs2)cc1	10µM*	10µM*[quencher]	?	11.2µM*	?
O=C(N/N=C/c1ccc2c(c1)OCO2)C1COc2ccccc2O1 (centres undefined)	20.4%	-13.9%	7.5%	?	-4.2%
CC(=O)OC(/C(O)=C(\C#N)c1nc2ccccc2[nH]1)c1ccccc1 (centres undefined)	14.1µM*	-13.5%	?	?	5.1%
CC(C)NC(=O)c1sc2nc(-c3cccs3)cc(-c3cccs3)c2c1N	-7.7%	-23.8%	4.8%	?	0.8%
O=C(N/N=C/C1C(c2ccccc2)C1(Cl)Cl)c1cccc(Cl)c1 (centres undefined)	2.82µM*	-16.4%	4.47µM*	-15.7%	5.3%
Cc1ccc2nc(-c3ccc(NC(=O)Cc4cccs4)cc3)[nH]c2c1	?	-21.3%	?	?	-3.7%
Cc1ccc(NC(=S)NC(C)(C)C)c([N+](=O)[O-])c1	3.16µM*	-21.7%	7.94µM*	-17.4%	-1.5%
O=C(Nc1ccccc1)Nc1nnc(Cc2ccc([N+](=O)[O-])cc2)s1	-43.9%	?	?	-14.3%	?
Cc1cccc(-c2nnn3c2nc(NCc2ccccc2)c2ccccc23)c1	·	-13.5%	·	4.5%	-7.9%
SMILES	RORg inh	Tau fluor counter	VP16 counter	Tau fibril ThT	Tau fibril FP
CC(C)COc1ccc(-c2nn(-c3ccccc3)cc2C(=O)Nc2nccs2)cc1	2.51µM*	?	4.47µM*	14.8%	14.1µM*
CCc1nc(SCc2ccc(OCC(C)C)cc2)n[nH]1	?	·	15.8µM*	·	·
COC(=O)C1OC(=O)C2OC23[C@]2(C)C(O)CC4C(C)(C)C(OC(C)=O)CC(OC(C)=O)[C@@]4(C)C2CC[C@@]13C (some centres undefined)	2.3%	-12.7%	-4.6%	-3.3%	-0.9%
O=[N+]([O-])c1cccc(N/N=C/c2cc([N+](=O)[O-])ccc2O)c1	-35.2%	?	-10.0%	?	3.9%
Cc1ccc(/C=C/C(=O)NCc2ccc(S(N)(=O)=O)cc2)o1	-2.7%	-15.9%	-21.6%[10 µM]	25.1µM*	?
O=C(/C=C/c1ccnc2ccccc12)c1cccs1	?	6.5%	14.1µM*	?	-3.8%

High-throughput results from PubChem BioAssay.
